Source: PubChem BioAssay AID1159580 (chemical genetic matrix, 2015)
Where “and” joins values, the source holds several entries; their conditions need not be identical. Equal values may be shown once. In all, about 5,500 compounds went through this assay and about 2,000 (36%) were called active. Not shown: some 18% with an inconclusive outcome. No stated cut-off is given here; in the data, active means normalized growth mostly below about 0.91 (no sharp cut-off); inconclusive means no clear call, values can overlap the other calls; inactive means mostly above about 0.92. The list shows a part of the results.

Test: chemical genetic growth profiling, strain panel (AID 1159580);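 further: tested at 20 µM; growth read once vehicle control cultures reached saturation at 30 °C; 1 = growth at the plate median or of vehicle wells; lower values mean less growth of the strain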
Details: S. cerevisiae deletion strains, growth OD

Measured: normalized growth

OC[C@@H](O)[C@@H](O[C@@H]1O[C@H](CO)[C@@H](O)[C@H](O)[C@H]1O)[C@H](O)[C@@H](O)CO
inactive: locus YAL013W, strain DEP1, active compounds read low 1.01 | locus YAL021C, strain ccr4, active compounds read low 0.998 | locus YAL026C, strain drs2, active compounds read low 0.982 | locus YAL030W, strain snc1, active compounds read low 0.993 | locus YBL061C, strain skt5, active compounds read low 1.01 | locus YBR009C, strain hhf1, active compounds read low 1 | locus YBR021W, strain FUR4, active compounds read low 1.03 | locus YBR023C, strain chs3, active compounds read low 1 | locus YBR171W, strain sec66, active compounds read low 0.989 | locus YBR229C, strain ROT2, active compounds read low 1.01 | locus YBR231C, strain swc5, active compounds read low 0.996 | locus YBR279W, strain paf1, active compounds read low 0.979 | locus YCL011C, strain gbp2, active compounds read low 0.989 | locus YCL016C, strain dcc1, active compounds read low 1.01 | locus YCL029C, strain bik1, active compounds read low 1.02 | locus YCL061C, strain MRC1, active compounds read low 1 | locus YCL069W, strain vba3, active compounds read low 0.972 | locus YCR088W, strain abp1, active compounds read low 0.989 | locus YDL005C, strain med2, active compounds read low 0.985 | locus YDL035C, strain GPR1, active compounds read low 1.03 | locus YDL040C, strain nat1, active compounds read low 0.989 | locus YDL074C, strain BRE1, active compounds read low 1.01 | locus YDL101C, strain DUN1, active compounds read low 1.01 | locus YDL134C, strain PPH21, active compounds read low 1.01 | locus YDL185W, strain tfp1, active compounds read low 1.01 | locus YDL192W, strain arf1, active compounds read low 1.01 | locus YDR001C, strain nth1, active compounds read low 0.996 | locus YDR069C, strain doa4, active compounds read low 0.981 | locus YDR101C, strain arx1, active compounds read low 1 | locus YDR137W, strain rgp1, active compounds read low 1 | locus YDR150W, strain NUM1, active compounds read low 0.998 | locus YDR159W, strain sac3, active compounds read low 0.986 | locus YDR162C, strain NBP2, active compounds read low 0.979 | locus YDR195W, strain ref2 0.958 | locus YDR297W, strain sur2, active compounds read low 0.992 | locus YDR318W, strain mcm21, active compounds read low 1.04 | locus YDR334W, strain swr1, active compounds read low 0.984 | locus YDR335W, strain msn5, active compounds read low 0.992 | locus YDR388W, active compounds read low 1.01 | locus YDR392W, strain spt3, active compounds read low 0.951 | locus YDR502C, strain sam2, active compounds read low 0.994 | locus YEL003W, strain gim4, active compounds read low 0.989 | locus YEL037C, strain rad23, active compounds read low 0.966 | locus YEL061C, strain CIN8 (second series), active compounds read low 0.977 | locus YEL061C, strain CIN8, active compounds read low 1 | locus YER015W, strain faa2, active compounds read low 1 | locus YER016W, strain bim1, active compounds read low 0.996 | locus YER110C, active compounds read low 1.02 | locus YER111C, strain swi4, active compounds read low 0.972 | locus YER155C, strain BEM2 (second series), active compounds read low 1.02 | locus YER155C, strain BEM2, active compounds read low 0.987 | locus YER167W, strain BCK2, active compounds read low 1.06 | locus YFR010W, strain ubp6, active compounds read low 0.969 | locus YGL078C, strain dbp3, active compounds read low 0.987 | locus YGL086W, strain mad1, active compounds read low 1.03 | locus YGL167C, strain pmr1, active compounds read low 1.01 | locus YGL173C, strain kem1, active compounds read low 1 | locus YGL227W, strain vid30, active compounds read low 0.99 | locus YGL240W, strain doc1, active compounds read low 0.99 | locus YGL248W, strain PDE1, active compounds read low 1.01 | locus YGL253W, strain hxk2, active compounds read low 0.999 | locus YGR078C, strain PAC10, active compounds read low 1.02 | locus YGR135W, strain pre9, active compounds read low 1.03 | locus YGR229C, strain SMI1, active compounds read low 1.02 | locus YGR252W, strain gcn5, active compounds read low 1.07 | locus YHR013C, strain ard1, active compounds read low 0.989 | locus YHR027C, strain rpn1, active compounds read low 1 | locus YHR030C, strain SLT2, active compounds read low 1 and 0.993 | locus YHR079C, strain IRE1 (second series), active compounds read low 1.01 | locus YHR079C, strain IRE1, active compounds read low 1.02 | locus YHR094C, strain hxt1, active compounds read low 1.01 | locus YHR129C, strain ARP1, active compounds read low 1.01 | locus YHR142W, strain chs7, active compounds read low 0.998 | locus YHR200W, strain rpn10, active compounds read low 1.02 | locus YIL066C, strain RNR3, active compounds read low 1.01 | locus YIL073C, strain SPO22, active compounds read low 1.1 | locus YIL125W, strain kgd1, active compounds read low 1.01 | locus YIR030C, strain dcg1, active compounds read low 1.01 | locus YJL092W, strain hpr5, active compounds read low 0.991 | locus YJL095W, strain BCK1 (second series), active compounds read low 1 | locus YJL095W, strain BCK1, active compounds read low 1.02 and 0.987 | locus YJL115W, strain asf1, active compounds read low 0.98 | locus YJL129C, strain trk1, active compounds read low 1.01 | locus YJL134W, strain LCB3, active compounds read low 1.01 | locus YJL154C, strain vps35, active compounds read low 0.984 | locus YJL164C, strain tpk1, active compounds read low 1 | locus YJL166W, strain qcr8, active compounds read low 0.998 | locus YJL168C, strain set2, active compounds read low 1.01 | locus YJL187C, strain SWE1 (second series), active compounds read low 1.01 | locus YJL187C, strain SWE1, active compounds read low 0.992 | locus YJR043C, strain POL32, active compounds read low 1.07 | locus YJR066W, strain TOR1, active compounds read low 0.95
